# Laboratory results as given in PubChem BioAssay (NCATS).
# Inconclusive results are not listed. A call without a number means that no potency is given here. Active and inactive are the calls of the source. Unless noted, the call rests on the fitted dose curve; in most records, active means well fitted curve in the direction sought with a large enough effect; inconclusive means small, poorly fitted or top-dose-only effect, or another doubt; inactive means no such curve, though single readings can be large; an effect the other way counts as inactive or inconclusive. Where a SMILES comes first, the peptide text is derived from it.
# Tests used:
# [1] = molecular target: Estrogen receptor (Homo sapiens) (UniProt P03372); assay: qHTS assay for small molecule agonists of estrogen receptor alpha signaling (AID 588514; calls by dose curve; further: nearly all actives have a fitted effect of over 70% in size)
# Chain of Estrogen receptor (Homo sapiens) (P03372 whole entry, looked up): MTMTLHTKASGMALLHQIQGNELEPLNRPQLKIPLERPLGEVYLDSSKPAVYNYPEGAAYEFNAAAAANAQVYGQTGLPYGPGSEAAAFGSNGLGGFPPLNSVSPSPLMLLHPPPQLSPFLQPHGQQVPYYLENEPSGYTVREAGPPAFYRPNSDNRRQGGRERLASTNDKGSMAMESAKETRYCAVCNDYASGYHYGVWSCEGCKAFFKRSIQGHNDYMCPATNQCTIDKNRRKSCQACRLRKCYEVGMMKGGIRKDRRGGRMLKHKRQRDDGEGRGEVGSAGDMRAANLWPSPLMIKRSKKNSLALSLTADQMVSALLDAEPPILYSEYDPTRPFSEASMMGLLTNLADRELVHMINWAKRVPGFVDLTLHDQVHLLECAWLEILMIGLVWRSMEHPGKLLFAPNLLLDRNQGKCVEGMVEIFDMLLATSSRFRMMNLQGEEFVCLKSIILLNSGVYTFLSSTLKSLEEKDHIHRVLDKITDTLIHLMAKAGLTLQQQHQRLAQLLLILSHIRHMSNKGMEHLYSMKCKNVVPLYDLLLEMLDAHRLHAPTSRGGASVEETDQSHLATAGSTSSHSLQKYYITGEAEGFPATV
# In short: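 ER-alpha-UAS-bla GripTite HEK293 cells, 5000/well in 2% charcoal/dextran-stripped FBS medium, treated with compound titrations 18 h at 37 C. CCF4 beta-lactamase read by fluorescence after 2 h RT; normalised to 20 nM 17-beta-estradiol (100%) and DMSO (0%), Hill fit for EC50 and efficacy.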
# [2] = molecular target: Bile acid receptor (Homo sapiens) (UniProt Q96RI1); assay: qHTS assay for small molecule antagonists of farnesoid X receptor signaling (AID 588526; calls by dose curve)
# Chain of Bile acid receptor (Homo sapiens) (Q96RI1 whole entry, looked up): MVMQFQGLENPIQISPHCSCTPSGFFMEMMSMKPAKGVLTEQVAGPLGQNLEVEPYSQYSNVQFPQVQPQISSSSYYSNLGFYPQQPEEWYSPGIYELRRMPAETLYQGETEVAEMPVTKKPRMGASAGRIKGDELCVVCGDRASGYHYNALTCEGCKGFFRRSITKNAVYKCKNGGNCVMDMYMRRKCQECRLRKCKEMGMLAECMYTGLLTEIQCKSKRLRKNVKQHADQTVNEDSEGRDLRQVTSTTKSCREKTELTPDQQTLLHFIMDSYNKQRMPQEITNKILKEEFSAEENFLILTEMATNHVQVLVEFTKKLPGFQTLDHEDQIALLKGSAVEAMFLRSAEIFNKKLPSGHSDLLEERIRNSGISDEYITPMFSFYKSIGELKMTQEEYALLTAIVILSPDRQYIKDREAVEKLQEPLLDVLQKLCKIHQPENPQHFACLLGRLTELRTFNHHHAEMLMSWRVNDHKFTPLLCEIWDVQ
# In short: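 Antagonist mode: titrated compounds tested against chenodeoxycholic acid stimulation (normalized to 50 uM CDCA and DMSO) in GeneBLAzer HEK293T cells for 16 h. Beta-lactamase read by CCF4 fluorescence; IC50 from Hill fits.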
# [3] = qHTS assay for small molecule antagonists of peroxisome proliferator-activated receptor delta signaling (AID 588535; active means well fitted inhibition curve with a large enough effect in the signal ratio, with a control signal flat, not every such curve was filed as active; the % refers to the signal ratio;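 on max response: cells co-treated with a PPAR-delta agonist as stimulator during compound exposure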); conditions: HEK293T PPARd-UAS-bla, beta-lactamase FRET ratio, 18 h; 460 nm channel
# In short: (§1)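 Antagonist-mode beta-lactamase reporter (GeneBLAzer PPAR-delta-UAS-bla) in HEK293T cells, 2% charcoal/dextran FBS, 4000 cells/well. Compound titrations, 18 h at 37 C; CCF4 ratio read, IC50 and efficacy from Hill fits.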
# [4] = molecular target: Peroxisome proliferator-activated receptor delta (Homo sapiens) (UniProt Q03181); assay: as above
# Chain of Peroxisome proliferator-activated receptor delta (Homo sapiens) (Q03181 whole entry, looked up): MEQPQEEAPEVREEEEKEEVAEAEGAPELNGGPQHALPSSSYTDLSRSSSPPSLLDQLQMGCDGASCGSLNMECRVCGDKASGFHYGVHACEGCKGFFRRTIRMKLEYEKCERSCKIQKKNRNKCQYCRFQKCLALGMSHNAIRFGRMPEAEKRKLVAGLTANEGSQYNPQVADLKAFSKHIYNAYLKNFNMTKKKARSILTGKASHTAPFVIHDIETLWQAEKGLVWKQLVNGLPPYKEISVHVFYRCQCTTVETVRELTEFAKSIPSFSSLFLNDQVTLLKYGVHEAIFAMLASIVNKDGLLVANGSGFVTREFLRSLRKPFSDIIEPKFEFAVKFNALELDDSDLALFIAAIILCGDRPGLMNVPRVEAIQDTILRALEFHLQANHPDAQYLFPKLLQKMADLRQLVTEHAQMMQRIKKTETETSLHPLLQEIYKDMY
# In short: as §1
# [5] = molecular target: Peroxisome proliferator-activated receptor gamma (Homo sapiens) (UniProt P37231); assay: qHTS assay for small molecule agonists of peroxisome proliferator-activated receptor gamma signaling (AID 588536; active means well fitted curve in the direction sought with a large enough effect in the signal ratio, with a control signal flat, not every such curve was filed as active; the % refers to the signal ratio)
# Chain of Peroxisome proliferator-activated receptor gamma (Homo sapiens) (P37231 whole entry, looked up): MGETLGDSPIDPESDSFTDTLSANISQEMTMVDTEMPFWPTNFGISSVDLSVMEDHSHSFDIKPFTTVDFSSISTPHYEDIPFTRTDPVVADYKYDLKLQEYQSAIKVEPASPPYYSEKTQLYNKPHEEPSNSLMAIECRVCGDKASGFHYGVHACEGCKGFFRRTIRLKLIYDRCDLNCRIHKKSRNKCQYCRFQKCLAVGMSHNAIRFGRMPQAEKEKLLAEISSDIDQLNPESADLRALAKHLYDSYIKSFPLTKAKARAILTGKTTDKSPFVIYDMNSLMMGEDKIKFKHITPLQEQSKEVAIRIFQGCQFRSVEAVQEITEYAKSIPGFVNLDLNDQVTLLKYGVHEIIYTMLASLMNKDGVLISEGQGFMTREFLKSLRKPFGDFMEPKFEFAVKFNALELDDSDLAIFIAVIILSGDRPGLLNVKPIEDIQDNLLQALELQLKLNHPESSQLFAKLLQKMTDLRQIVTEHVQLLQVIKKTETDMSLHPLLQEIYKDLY
# In short: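 HEK293 UAS-bla reporter line, 1% charcoal/dextran FBS; titration, 16 h, 37 C; CCF4 loading 2 h RT; fluorescence 460/530 nm. Normalized to rosiglitazone 2 uM = 100%, DMSO = 0%.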
# [6] = molecular target: Vitamin D3 receptor (Homo sapiens) (UniProt P11473); assay: qHTS assay for small molecule antagonists of vitamin D receptor signaling (AID 588541; calls by dose curve;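 further: receptor activated by calcitriol during compound treatment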)
# Chain of Vitamin D3 receptor (Homo sapiens) (P11473 whole entry, looked up): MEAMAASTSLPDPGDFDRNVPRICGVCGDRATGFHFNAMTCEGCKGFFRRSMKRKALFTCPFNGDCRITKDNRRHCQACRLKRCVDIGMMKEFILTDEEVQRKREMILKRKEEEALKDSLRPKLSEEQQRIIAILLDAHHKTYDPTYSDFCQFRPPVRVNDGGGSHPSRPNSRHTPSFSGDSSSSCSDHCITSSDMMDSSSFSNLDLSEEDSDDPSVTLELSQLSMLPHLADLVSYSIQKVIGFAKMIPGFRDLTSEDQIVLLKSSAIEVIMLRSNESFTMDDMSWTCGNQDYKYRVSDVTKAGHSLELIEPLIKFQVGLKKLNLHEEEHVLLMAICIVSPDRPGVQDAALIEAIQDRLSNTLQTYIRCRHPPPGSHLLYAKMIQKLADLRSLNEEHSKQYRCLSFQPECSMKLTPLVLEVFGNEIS
# In short: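 VDR-UAS-bla HEK293T cells in 2% charcoal-stripped FBS were stimulated with 1-alpha,25-dihydroxyvitamin D3 (3 nM final) plus compound for 16 h at 37 C. The beta-lactamase CCF4 readout was normalized to 50 nM agonist and DMSO, and Hill fits gave IC50.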
# [7] = qHTS assay for small molecule agonists of retinoid X receptor alpha signaling (AID 588544; calls by dose curve); conditions: HEK293T RXRa-UAS-bla, beta-lactamase reporter, 18 h; 530 nm emission
# [8] = molecular target: Retinoic acid receptor RXR-alpha (Homo sapiens) (UniProt P19793); assay: as above
# Chain of Retinoic acid receptor RXR-alpha (Homo sapiens) (P19793 whole entry, looked up): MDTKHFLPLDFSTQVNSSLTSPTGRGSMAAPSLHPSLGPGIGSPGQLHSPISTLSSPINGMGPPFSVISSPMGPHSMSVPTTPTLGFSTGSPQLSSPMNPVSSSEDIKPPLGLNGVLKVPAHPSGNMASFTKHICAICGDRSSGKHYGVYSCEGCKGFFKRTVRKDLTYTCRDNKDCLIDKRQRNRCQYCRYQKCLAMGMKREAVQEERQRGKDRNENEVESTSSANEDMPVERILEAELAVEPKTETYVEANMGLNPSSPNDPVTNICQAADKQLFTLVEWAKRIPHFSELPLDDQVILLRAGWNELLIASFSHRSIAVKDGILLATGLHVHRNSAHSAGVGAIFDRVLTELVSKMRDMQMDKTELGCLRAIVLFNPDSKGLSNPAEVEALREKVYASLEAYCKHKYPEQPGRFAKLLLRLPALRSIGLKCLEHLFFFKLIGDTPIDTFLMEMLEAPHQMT
# [9] = qHTS assay for small molecule activators of the nuclear factor-kappa B (NF-kB) signaling pathway (AID 651749; active means well fitted activation curve with a large enough effect in the signal ratio; the % refers to the signal ratio); conditions: NF-kB-bla ME-180 cells, beta-lactamase FRET ratio, 16 h; activation: stronger effect = higher value
# In short: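 NF-kB-bla ME-180 cells carrying a beta-lactamase reporter under an NF-kB response element, 2,000 cells/well, exposed to compound for 16 hr at 37C; FRET-based beta-lactamase fluorescence read-out of pathway activation.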
# [10] = qHTS assay to identify small molecules that stimulate interleukin-8 (IL-8) secretion (AID 651758; active means well fitted activation curve with a large enough effect in the signal ratio; the % refers to the signal ratio)
# In short: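 THP-1 cells (2000/well) exposed to compound 16 h at 37 C; secreted IL-8 then detected by HTRF with cryptate- and XL665-labelled anti-IL-8 antibody pair after 1-3 h at room temperature.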
# [11] = NFAT Signaling Pathway (AID 444; active means well fitted curve in either direction with a large enough effect, not every such curve was filed as active;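 further: carbachol stimulus at about its EC50 of 1 µM final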); conditions: Jurkat NFAT-bla M1, carbachol, beta-lactamase ratio, 5 h; at 17.2 µM (top of the series) unless noted
# In short: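 Jurkat cells with NFAT-driven β-lactamase reporter and co-expressed M1 receptor, stimulated with carbachol (final 1 uM, ~EC50), compound titration, 5 h at 37 °C. CCF4 loaded 1 h at RT; 460/530 nm ratio gave %activity and AC50.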
# [12] = qHTS Assay for Identification of Small Molecule Agonists for Hypoxia Response Element Signaling Pathway (AID 914; active means well fitted activation curve with a large enough effect in the signal ratio, with a control signal flat, not every such curve was filed as active; the % refers to the signal ratio); conditions: ME-180 HRE-bla reporter, beta-lactamase ratio, CoCl2, 17 h; activation: stronger effect = higher value
# In short: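 A beta-lactamase reporter under hypoxia response element control in ME-180 cells served as the system. Compound titrations plus EC50 CoCl2 ran 17 h at 37 degrees Celsius; AC50 values were fitted from %Activity.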
# [13] = molecular target: DNA dC->dU-editing enzyme APOBEC-3G (Homo sapiens) (UniProt Q9HC16); assay: qHTS for inhibitors of Vif-A3G interactions: Validation (AID 588379)
# Chain of DNA dC->dU-editing enzyme APOBEC-3G (Homo sapiens) (Q9HC16 whole entry, looked up): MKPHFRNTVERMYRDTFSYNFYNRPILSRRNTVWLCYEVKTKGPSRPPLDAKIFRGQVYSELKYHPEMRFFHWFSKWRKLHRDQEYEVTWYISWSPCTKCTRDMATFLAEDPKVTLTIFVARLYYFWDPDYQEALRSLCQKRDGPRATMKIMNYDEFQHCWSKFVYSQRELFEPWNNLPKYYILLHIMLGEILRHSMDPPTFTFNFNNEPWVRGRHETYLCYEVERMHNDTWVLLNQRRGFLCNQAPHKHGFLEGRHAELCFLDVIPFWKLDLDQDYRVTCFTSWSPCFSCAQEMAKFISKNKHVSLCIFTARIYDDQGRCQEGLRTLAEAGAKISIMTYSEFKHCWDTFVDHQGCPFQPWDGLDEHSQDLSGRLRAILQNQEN
# In short: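 HeLa cells stably expressing Vif and A3G-eYFP, 700 cells/well, incubated overnight at 37 deg C, then exposed to compound overnight at 37 deg C. Inhibition of Vif-mediated degradation read as increased yellow fluorescence (Ex 488/Em 500-530) by laser-scanning cytometry.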
# [14] = molecular target: Ubiquitin carboxyl-terminal hydrolase 1 (Homo sapiens) (UniProt O94782); assay: Inhibitors of USP1/UAF1: Pilot qHTS (AID 504865);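 further: rhodamine fluorescence freed from ubiquitin-rhodamine substrate followed over time; top concentration of the series differs between compounds; nearly all actives have a fitted effect of over 35% in size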
# Chain of Ubiquitin carboxyl-terminal hydrolase 1 (Homo sapiens) (O94782 whole entry, looked up): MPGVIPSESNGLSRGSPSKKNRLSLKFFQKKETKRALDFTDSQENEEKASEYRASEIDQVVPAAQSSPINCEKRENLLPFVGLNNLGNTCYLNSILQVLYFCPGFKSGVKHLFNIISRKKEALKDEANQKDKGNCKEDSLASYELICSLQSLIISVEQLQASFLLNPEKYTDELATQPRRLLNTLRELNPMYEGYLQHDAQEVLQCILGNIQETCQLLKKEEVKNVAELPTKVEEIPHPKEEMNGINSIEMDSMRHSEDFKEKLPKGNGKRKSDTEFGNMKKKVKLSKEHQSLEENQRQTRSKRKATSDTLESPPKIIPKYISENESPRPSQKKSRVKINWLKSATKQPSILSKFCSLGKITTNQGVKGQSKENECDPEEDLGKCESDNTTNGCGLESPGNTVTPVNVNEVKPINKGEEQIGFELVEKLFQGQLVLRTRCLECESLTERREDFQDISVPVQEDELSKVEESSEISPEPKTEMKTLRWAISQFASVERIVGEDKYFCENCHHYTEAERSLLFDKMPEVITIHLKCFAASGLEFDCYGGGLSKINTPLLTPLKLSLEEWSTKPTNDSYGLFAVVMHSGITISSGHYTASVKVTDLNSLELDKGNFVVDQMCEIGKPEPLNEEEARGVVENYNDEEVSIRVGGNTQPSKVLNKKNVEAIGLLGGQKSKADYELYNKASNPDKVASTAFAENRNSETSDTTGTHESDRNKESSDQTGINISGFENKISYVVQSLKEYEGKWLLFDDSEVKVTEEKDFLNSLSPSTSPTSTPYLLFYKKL
# In short: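 USP1/UAF1 complex at 1 nM preincubated 15 min at room temperature with compound, then Ub-Rho substrate added at 150 nM final. Fluorescence (480/540 nm) read kinetically in 50 mM HEPES pH 7.8, 0.5 mM EDTA, 1 mM TCEP, 0.1 mg/ml BSA, 0.01% Tween-20.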
# [15] = molecular target: Muscarinic acetylcholine receptor M1 (Rattus norvegicus) (UniProt P08482); assay: qHTS Assay for Antagonists of Acetylcholine Muscarinic M1 Receptor: Measurement of IP-One Response (AID 944); further: nearly all actives have a fitted effect of over 75% in size
# Chain of Muscarinic acetylcholine receptor M1 (Rattus norvegicus) (P08482 whole entry, looked up): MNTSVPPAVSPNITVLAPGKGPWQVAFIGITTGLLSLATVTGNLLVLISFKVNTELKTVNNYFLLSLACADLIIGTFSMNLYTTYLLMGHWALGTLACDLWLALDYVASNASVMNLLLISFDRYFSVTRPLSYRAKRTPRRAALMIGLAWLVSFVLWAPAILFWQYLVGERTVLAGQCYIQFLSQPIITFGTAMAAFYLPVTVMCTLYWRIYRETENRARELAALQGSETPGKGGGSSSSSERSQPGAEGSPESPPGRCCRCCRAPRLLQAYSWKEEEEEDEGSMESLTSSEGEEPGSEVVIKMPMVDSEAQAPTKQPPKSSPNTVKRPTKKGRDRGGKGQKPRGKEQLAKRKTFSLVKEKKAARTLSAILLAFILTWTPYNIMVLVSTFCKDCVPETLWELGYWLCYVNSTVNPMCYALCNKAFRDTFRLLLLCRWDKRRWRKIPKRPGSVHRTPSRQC
# In short: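 CHO cells stably expressing rat M1, pretreated 10 min with compound, then stimulated 30 min with carbachol at EC80 (200 nM) in LiCl-containing buffer pH 7.4; IP1 accumulation read by HTRF competition (665/620 nm).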
# [16] = qHTS Assay for Identification of Small Molecule Agonists for Thrombopoietin (TPO) Signaling Pathway (AID 917)
# In short: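 Murine Ba/F3 cells expressing human TPO receptor and GPIIb-promoter luciferase, IL-3-starved overnight, given compound plus TPO at 26 pM (EC50). After 24 h at 37 C, 5% CO2, luminescence read.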
# [17] = qHTS Assay for Identification of Small Molecule Antagonists for NFkB Signaling Pathway (AID 895; active means well fitted inhibition curve with a large enough effect in the signal ratio, with a control signal flat, not every such curve was filed as active; the % refers to the signal ratio; further: potency means the concentration at half of the fitted maximal effect)
# In short: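 ME-180 NFkB-bla cells (beta-lactamase under NFkB response element), plated overnight, treated with compound then 10 pM TNF alpha (about EC50) for 5 hrs at 37 C. LiveBLAzer FRET read at 460/530 nm emission, 405 nm excitation.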
# [18] = qHTS Assay for Identification of Small Molecule Antagonists for Thrombopoietin (TPO) Signaling Pathway (AID 918); conditions: TPO-dependent cell signaling reporter, antagonist mode; further: potency means the concentration at half of the fitted maximal effect; nearly all actives have a fitted effect of over 60% in size
# In short: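 Murine Ba/F3 cells expressing human TPO receptor and a Glycoprotein IIb promoter-luciferase reporter, IL-3-starved overnight, treated with compound plus TPO at EC50 (26 pM final). After 24 h at 37 C, luminescence read to detect inhibitors.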
smiles,measurement,setting,value
O=[N+]([O-])c1cc(C(F)(F)F)cc([N+](=O)[O-])c1Cl,Potency,[1],inactive
same,Potency,[2],inactive
same,max response,[3],32.3%
same,Potency,[4],inactive
same,Potency,[5],inactive
same,Potency,[6],inactive
same,max response,[7],2.71%
same,Potency,[8],inactive
same,activation,[9],-0.593% (inactive)
same,Potency,[10],inactive
C#CCO,max response,[3],29.5%
same,Potency,[4],inactive
same,Potency,[5],inactive
same,Potency,[6],inactive
same,max response,[7],3.2%
same,Potency,[8],inactive
CC(C)C[C@H](NC(=O)[C@@H]1CCCN1C(=O)[C@@H](N)Cc1ccc(O)cc1)C(=O)NCC(N)=O (H-YPLG-NH2),"activity change, negative = inhibition",[11],14.8% (inactive)
same,activation,[12],-10.4% (inactive)
COc1cc2c(cc1O)-c1c(O)c(OC)cc3c1[C@H](C2)N(C)CC3,outcome,[13],inactive
O=C(Nc1ccncc1)c1c(O)c2ccccc2n(Cc2ccccc2)c1=O,"activity change, negative = inhibition",[11],22.9% (inactive)
Oc1cc2c(cc1O)[C@H]1c3ccccc3CN[C@H]1CC2,Potency,[14],inactive
same,outcome,[13],inactive
CCCCCCCCCCCCCC(=O)O[C@H]1[C@@H](C)[C@@]2(O)[C@@H](C=C(CO)C[C@]3(O)C(=O)C(C)=C[C@@H]23)C2C(C)(C)[C@]21OC(C)=O (some centres not stated),Potency,[15],inactive
COC[C@H]1OC(=O)c2coc3c2[C@@]1(C)C1=C(C3=O)[C@H]2CCC(=O)[C@@]2(C)C[C@H]1OC(C)=O,Potency,[14],inactive
same,outcome,[13],inactive
C[C@@H]1O[C@@H](O[C@H]2C[C@@H](O)[C@]3(CO)[C@@H]4[C@@H](O)C[C@]5(C)[C@H]([C@@H]6COC(=O)C6)CC[C@@]5(O)[C@H]4CC[C@@]3(O)C2)[C@H](O)[C@H](O)[C@@H]1O,outcome,[16],inactive
OC(Cc1ccccc1)(c1ccccc1)C1CN2CCC1CC2 (configuration not stated),"activity change, negative = inhibition",[11],-83.4% (active)
same,activation,[12],10.8% (inactive)
Oc1cc2c(cc1O)[C@H]1c3ccccc3CN[C@@H]1CC2,"activity change, negative = inhibition",[11],-4.87% [at 38 µM] (inactive)
same,Potency,[17],6.31 µM (active)
same,Potency,[18],10 µM (active)
same,Potency,[15],inactive
